{
  "source": "ChEMBL document CHEMBL1157539",
  "about": "“Thousands of chemical starting points for antimalarial lead identification” (Nature, 2010)",
  "data": [
    {"test_system": "HepG2", "assay": "GSK_TCMDC: Percent inhibition of human HepG2 cell line. Test compounds present at 10uM.", "type": "functional", "units": {"Inhibition": "%"}, "values": [
      {"compound": "CCc1cn2c3c(cc(C(=O)N[C@@H](Cc4ccccc4)[C@H](O)CNC4CCC4)cc13)N(C)S(=O)(=O)CC2", "Inhibition": 0},
      {"compound": "CC(=O)C=C1CC(=O)N(C[C@@H](O)[C@H]2O[C@@H]3OC(C)(C)O[C@@H]3[C@H]2O)c2ccccc2N1", "Inhibition": 0},
      {"compound": "CCOc1cc2ncnc(Nc3cc(Cl)c(Cl)c(Cl)c3)c2cc1OCC.Cl", "Inhibition": 11},
      {"compound": "Cc1ccc(C(C#N)c2ccc3c(C(F)(F)F)cc(C(F)(F)F)nc3n2)cc1", "note": "(stereo not given)", "Inhibition": 14},
      {"compound": "CCOc1cc(C(=O)NCc2cc(Cl)cc(Cl)c2)ccc1-c1nc2cc(Cl)ccc2[nH]1", "Inhibition": 1},
      {"compound": "Nc1cc(/C=C/c2ccc([N+](=O)[O-])o2)nc2ccccc12", "Inhibition": 100},
      {"compound": "Cc1cc(N2CCCC2)nc(Nc2ccc(NC(=O)C(C)C)cc2)n1", "Inhibition": 40},
      {"compound": "O=C(Nc1cccc(C(F)(F)F)c1)c1cccc(S(=O)(=O)NCC2CCN(CC3CCCCC3)CC2)c1.O=C(O)C(F)(F)F", "Inhibition": 27},
      {"compound": "COc1ccc(NC(=O)Nc2ccc(Nc3nc(C)cc(N(C)C)n3)cc2)cc1", "Inhibition": 11},
      {"compound": "NC(=O)c1ccccc1OCC(=O)Nc1cccc(-c2ccc(-c3nc4cc(C(F)(F)F)ccc4[nH]3)cc2)c1", "Inhibition": 58},
      {"compound": "COc1cc(NC(=O)Nc2ccc([N+](=O)[O-])cc2OC)c(OC)cc1Cl", "Inhibition": 38},
      {"compound": "c1cncc(NCc2ccc(-c3cc4ccncc4cc3OC3CCNCC3)s2)c1", "Inhibition": 4},
      {"compound": "OC(COc1ccccc1-c1nc2ccccc2o1)CN1CCCN(CCc2ccccc2)CC1", "note": "(stereo not given)", "Inhibition": 39},
      {"compound": "COc1cccc(C(=O)NC(c2ccc(Cl)cc2Cl)c2cc(Cl)c3cccnc3c2O)c1", "note": "(stereo not given)", "Inhibition": 37},
      {"compound": "COc1ccc(NC(=O)c2ccc(-c3cc(NC(=O)c4ccnc(N5CCCC5)c4)ccc3C)s2)cc1N1CCN(C)CC1.O=C(O)C(F)(F)F", "Inhibition": 15},
      {"compound": "COc1ccc(C=C2SC(=O)N=C2Nc2ccccc2)c(OC)c1", "Inhibition": 51},
      {"compound": "CC(=O)N(C)c1cccc(C(=O)Nc2cccc(-c3cccc(-c4nc5cccc(C)c5[nH]4)c3)c2)c1", "Inhibition": 15},
      {"compound": "COc1cc(C=CC(=O)N2CCC(CCN3CCC(c4c[nH]c5ccccc45)CC3)CC2)cc(OC)c1", "Inhibition": 39},
      {"compound": "NC1CCCN(Cc2cccc(-c3ccc(-c4nc5ccccc5[nH]4)cc3)c2)C1.O=C(O)C(F)(F)F", "note": "(stereo not given)", "Inhibition": 25},
      {"compound": "CCCCCCOc1ccc(C(=O)NCCC2CCN(CCCCCNC(=O)C=Cc3ccc(Cl)c(Cl)c3)CC2)cc1", "Inhibition": 13},
      {"compound": "COC(=O)c1ccc(-c2ccc(C(=O)NCC3CCN(c4nc(N)c5cc(OC)c(OC)cc5n4)CC3)cc2)cc1", "Inhibition": 53},
      {"compound": "Cc1ccc2c(OCCN3CCC(Cc4cc5c(cc4F)OCC(=O)N5)CC3)cc(F)cc2n1.Cl", "Inhibition": 27},
      {"compound": "CCSc1nnc(C2CCCN(CC(=O)Nc3cc(C(F)(F)F)ccc3Cl)C2)n1CC", "note": "(stereo not given)", "Inhibition": 0},
      {"compound": "O=C(NCC1CCN(CC2CCCCC2)C1)c1cc(-c2cccc(C(F)(F)F)c2)cs1.O=C(O)C(F)(F)F", "note": "(stereo not given)", "Inhibition": 47},
      {"compound": "CCCCCC(C)(C)NC[C@@H](O)[C@H](Cc1ccccc1)NC(=O)c1cc(NCC)cc(N2CCCC2=O)c1.O=CO", "Inhibition": 9},
      {"compound": "Cn1nccc1C(=O)NCCNCc1ccc(-c2cccc(-c3nc4cc(F)ccc4[nH]3)c2)cc1.O=C(O)C(F)(F)F", "Inhibition": 37},
      {"compound": "CN1C(C)(C)CC(NC(=O)c2ccc(-c3nc4cc(Cl)c(Cl)cc4[nH]3)cc2)CC1(C)C", "Inhibition": 8},
      {"compound": "CCc1cc(OC)c(C(=O)NC2CCN(C[C@H](O)c3ccnc4ccc(OC)cc34)CC2)cc1Br", "Inhibition": 6},
      {"compound": "NC(=O)c1cccc(CN2Cc3ccccc3OC3(CCN(Cc4c[nH]c5cnccc45)CC3)C2)c1.O=C(O)C(F)(F)F", "Inhibition": 9},
      {"compound": "CCN1CCCC1CN(Cc1ccc(-c2ccc(C(F)(F)F)cc2)cc1)C(=O)Cn1c(CCc2cccc(F)c2F)nc(=O)c2ccccc21.O=C(O)C(O)C(O)C(=O)O", "note": "(stereo not given)", "Inhibition": 40},
      {"compound": "CC(C)(C)C1CCc2onc(C(=O)Nc3cc(Cl)ccc3O)c2C1", "note": "(stereo not given)", "Inhibition": 5},
      {"compound": "Cl.O=c1nc(NCCCNCc2cc3c(Cl)cc(Cl)cc3[nH]2)[nH]c2ccccc12", "Inhibition": 10},
      {"compound": "CC(=NNC(=N)N)c1ccc2c(ccc3ccccc32)c1.Cl", "Inhibition": 47},
      {"compound": "Cc1ccc(Nc2nc(N)c3ccccc3n2)cc1.Cl", "Inhibition": 9},
      {"compound": "Cc1cc(NCCC(=O)Nc2ccccc2)nc(NCCc2cccs2)n1.O=C(O)C(F)(F)F", "Inhibition": 26},
      {"compound": "COc1ccc(C(=C(C)CC(C)C(=O)O)c2ccccc2)cc1", "note": "(stereo not given)", "Inhibition": 6},
      {"compound": "O=[N+]([O-])c1cccc(/C=N/Nc2ccnc3cc(F)ccc23)c1", "Inhibition": 4},
      {"compound": "Cc1ccc(CN2CCCN(Cc3cccc(NC(=O)c4ccc(Cl)c(Cl)c4)c3)CC2)cc1.O=C(O)C(F)(F)F", "Inhibition": 32},
      {"compound": "Cc1ccc2c(=O)c3cc(C)ccc3[nH]c2c1", "Inhibition": 10},
      {"compound": "Cc1cc(NC(=O)NCCN2CCC(NS(=O)(=O)c3ccccc3Cl)C2)c2ccccc2n1", "note": "(stereo not given)", "Inhibition": 1}
    ]}
  ]
}
